HCMV inh: qHTS Assay for inhibitors of the human cytomegalovirus (HCMV); AID 1259415, 2018; 410,000 tested, 4.5% active; activity change, negative = inhibition, % at 57.5 µM; HFF cells, HCMV-luciferase reporter, 72 h; stronger effect = lower value; in the data active means activity change below about -60%; inconclusive means no clear call, values can overlap the other calls; inactive means above about -39%
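Two-dose cell screen: HFF monolayers treated with compounds and infected with luciferase-expressing HCMV at 1 PFU/cell, 72 h at 37C, then lysed for luciferase measurement.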
Pf growth 96h: Primary qHTS for delayed death inhibitors of the malarial parasite plastid, 96 hour incubation. P. falciparum luciferase reporter growth, 96 h. Potency, µM (doses to about 28.7 µM), without a hit: top-dose activity change, negative = inhibition, hits mostly inhibitors. 320,000 tested, 6.9% active; further: potency means the concentration at half of the fitted maximal effect
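Delayed-death screen, second-generation endpoint: infected erythrocytes, 2% hematocrit, 0.05% parasitemia final; 96 hours at 37 C, 5% CO2; luciferase detection reagent; luminescence decrease equals reduced growth.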
HCV inhibitor: qHTS Assay for Inhibitors of Hepatitis C Virus (HCV). 340,000 tested, 3.4% active. Huh7.5.1 HCVcc-Cre infection, luciferase reporter, 44 h. AID 651820, 2012. Potency, µM (series often up to 41.8 µM), without a hit: top-dose activity change, negative = inhibition, actives largely listed as inhibitors; further: potency means the concentration at half of the fitted maximal effect
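Reporter virus HCVcc-Cre (~0.5 moi) infects cells exposed to compound; seeding density 1,000 cells/well with 4 h settling beforehand. Luminescence, 15 sec read, taken 44 h post-infection following a 15 min RT substrate incubation.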
Pf growth 48h: Primary qHTS for delayed death inhibitors of the malarial parasite plastid, 48 hour incubation. P. falciparum luciferase growth in erythrocytes, 48 h. Potency, µM (doses to about 28.7 µM), for the others: at the highest dose activity change, negative = inhibition, hits mostly inhibitors. 310,000 tested, 5.9% active. AID 504832, 2011; further: potency means the concentration at half of the fitted maximal effect
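Parasite viability was followed by luminescence of a genomically integrated firefly luciferase. Cultures held 0.1% parasitemia at 2% hematocrit (final), incubated under 5% CO2 at 37 C.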
* = called active by the depositor; ? = inconclusive; / = no result shown. In the library only some 13% were active in any assay of this set; here they are far more common. Unless noted, the call rests on the fitted dose curve; in most records, active means well fitted inhibition curve with a large enough effect; inconclusive means small, poorly fitted or top-dose-only effect, or another doubt; inactive means no such curve, though single readings can be large or run the other way. On the % scale 0 is the no-effect control and ±100 the full control effect.

SMILES	HCMV inh	Pf growth 96h	HCV inhibitor	Pf growth 48h
COc1cc(NC(=O)C2CCCN(S(=O)(=O)c3cn(C)cn3)C2)cc(OC)c1 (centres undefined)	-7.5	/	/	/
CCc1cc(-c2cnnn2Cc2ccccc2)ccc1-c1cn(CC(C)C)nn1	-31.6	/	/	/
CCCn1c2c(c(O)c(C(=O)Nc3ccccc3)c1=O)CCCC2	36.9	-2.8%	10µM*	51.7%
CCc1ccc(CCC(=O)Nc2ncc(Cc3ccccc3Cl)s2)o1	-60.8*	?	?	-4.1%
O=C(CCn1cccc1)NC1CCCc2ccccc21 (centres undefined)	-13.1	6.57µM*	-6.6%	5.6%
O=C(Nc1ncc(Cc2ccccc2Cl)s1)c1ccc([N+](=O)[O-])cc1	-18.4	?	?	0.0%
Cn1c2ccccc2c(=O)c2ccc(-c3ccc4c(c3)OCO4)cc21	80.5	9.28µM*	?	55.6%
COc1ccc(-c2ccc(NS(=O)(=O)c3cccc(Cl)c3)cc2)nn1	-32.8	/	/	/
O=C(CNC1=NCCC1)c1ccc2c(c1)OCCO2	43.4	?	?	6.57µM*
Cc1cc2c3c(c1)C(C)(c1ccccc1)CC(C)(C)N3C(=O)C21C(C#N)=C(N)OC2=C1C(=O)CC(C)(C)C2 (centres undefined)	-72.1*	1.85µM*	?	/
C=CCc1cccc(CNc2ccc(Br)cc2)c1O	-32.0	?	9.4%	11.7µM*
CCCc1cc(C(=O)Nc2ccc(C(=O)c3ccc(C)cc3)cc2)n(C)n1	-24.2	?	10µM*	-15.5%
COc1ccc(CNC(=O)COC(=O)c2c(NC(C)=O)sc(C)c2C)cc1OC	4.3	/	/	/
Cc1ccc(S(=O)(=O)N2CCc3cc(C(=O)Nc4c(C)cccc4C(C)C)ccc32)cc1	-1.2	/	/	/
COc1ccc(OCCNC(=O)c2ccc(C)cc2)cc1	/	2.94µM*	-5.4%	-10.1%
COc1cccc(Oc2cn[nH]c2-c2ccc(OCC(=O)NN)cc2O)c1	-31.3	?	0.3%	?
CSC1=C(C#N)C(c2ccc3c(c2)OCO3)C2=C(CCCC2=O)N1 (centres undefined)	?	-14.8%	8.4%	?
Cn1c(C=O)c(-c2ccc3c(c2)OCCO3)c2ccccc21	?	?	15.8µM*	?
C=Cc1ccc(Cn2c(SCC(=O)N3CCN(c4ccc(F)cc4)CC3)nc3ccccc32)cc1	-3.0	/	/	/
CCCC(=O)OC(C(=O)Nc1cc(C(F)(F)F)ccc1Cl)c1ccccc1 (centres undefined)	-38.8	13.1µM*	-6.6%	13.1µM*
Cc1ccc(N/C(N)=N/c2nc(CSc3nnc(C)s3)cc(=O)[nH]2)c(C)c1	-87.9*	0.0%	-14.2%	?
CCOC(=O)c1ccc(NS(=O)(=O)c2ccc3c(c2)CCN3C(=O)CC)cc1	-16.4	/	/	/
O=C(Cc1cccs1)N[C@H]1CC[C@@]23CCCN2C(=O)CCC[C@H]3[C@H]1Cc1ccccc1	-4.0	/	/	/
CC1CCCCN1CCCNC(=O)Cn1ncc2c3ccccc3n(C)c2c1=O (centres undefined)	30.7	/	/	/
CC1CN(C(=O)CCC(=O)NCc2cccs2)c2ccccc2O1 (centres undefined)	-1.6	/	/	/
SMILES	HCMV inh	Pf growth 96h	HCV inhibitor	Pf growth 48h
O=C1NC[C@@H](Cc2cccc3ccccc23)N(CC2CCCCC2)C1=O	-4.4	?	-8.9%	?
Cc1cccc(C(=O)Nc2ccc(OCc3cc(=O)n4ccc(C)cc4n3)cc2)c1	4.6	/	/	/
O=C(NC1CCCC1)C(c1ccc(F)cc1)N(Cc1ccc(F)cc1)C(=O)c1ccn[nH]1 (centres undefined)	-30.8	92.4%	10.5%	-4.6%
COc1ccc(C(=O)Nc2cc3c(cc2N2CCOCC2)n(C)c(=O)n3C)cc1OC	/	?	-12.6%	?
CC(C)Cn1c(=O)c2ccccc2n2c(CCC(=O)Nc3cccc(Cl)c3)nnc12	-37.1	/	/	/
CC(=O)c1nc2ccccc2n1S(=O)(=O)c1ccc(Cl)cc1	15.8	11.7µM*	7.0%	5.9%
Cc1nn(-c2ccccc2)c(C)c1C(=O)OC(C)C(=O)NC1CCCCC1C (centres undefined)	?	?	11.2µM*	?

High-throughput results: PubChem, National Center for Advancing Translational Sciences (NCATS)
